Results taken from PubChem BioAssay (EPA / NIEHS).
Records with an inconclusive call do not appear. Calls of active or inactive are those of the source. Rule for the calls, unless noted: active = hit-call score of the fitted dose curve at least 0.9, where 1 is the maximum; inactive = score below 0.9.

What was measured:
[1] = ATG_TAL_CIS: Attagene CIS-FACTORIAL HepG2 Assay for human TAL Basal Promoter (AID 2282966); conditions: HepG2 Attagene cis-factorial TAL promoter reporter; actives raise or lower the signal;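 note: background control endpoint measuring basal TAL promoter reporter mRNA not a specific factor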
Method in brief: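 Readout: reporter mRNA, fluorescence by CE. System: HepG2, transient multi-reporter transfection, endogenous TF activity. Exposure: 24 h. Analysis: bidirectional, DMSO-normalized; background control.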

[2] = ATG_TGFb_CIS: Attagene CIS-FACTORIAL HepG2 Assay for human Transforming Growth Factor (TGF) (AID 2282967); conditions: HepG2 Attagene CIS TGFb reporter, mRNA transcription; actives raise or lower the signal
Method in brief: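 Liver HepG2 line, cis-factorial reporter panel, 24 h dosing. Quantitation: RT-PCR products labeled with 6-FAM, cut with HpaI, resolved by capillary electrophoresis; DMSO-referenced bidirectional analysis.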

[3] = ATG_VDRE_CIS: Attagene CIS-FACTORIAL HepG2 Assay for human Vitamin D Receptor Element (VDRE) (AID 2282968); conditions: HepG2 VDRE cis-reporter transcription, actives raise or lower the signal
Method in brief: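 Reporter mRNA induction, quantified by capillary electrophoresis of fluorescently labelled RT-PCR products, was read 24 h after dosing HepG2 cells carrying transiently transfected cis-regulated reporter units; gain or loss relative to DMSO.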

[4] = target: X-box-binding protein 1 (Homo sapiens) (UniProt P17861); assay: ATG_Xbp1_CIS: Attagene CIS-FACTORIAL HepG2 Assay for human X-box Binding Protein 1 (XBP1) (AID 2282972); conditions: HepG2 XBP1 cis-element reporter, Attagene multiplex; actives raise or lower the signal
Method in brief: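 HepG2, transient MRTU transfection (cis-promoter driven), 24 h compound exposure. Total RNA → oligo(dT) RT → PCR → 6-FAM labeling → HpaI cut → CE. Bidirectional fit vs DMSO.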

[5] = ATG_M_19_TRANS: Attagene TRANS-FACTORIAL HepG2 Assay for M19 Transcription Factor (Internal Marker) (AID 2282974; active = hit-call score of the fitted dose curve at least 0.9, where 1 is the maximum); conditions: HepG2 Attagene TRANS-FACTORIAL M19 internal marker reporter
Method in brief: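 HepG2 transiently transfected with GAL4-UAS multiplex reporter constructs, exposed 24 h; reporter RNA quantified by RT-PCR, 6-FAM labeling, HpaI digestion and capillary electrophoresis; internal background marker fitted upward versus DMSO.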

[6] = target: Estrogen-related receptor gamma (Homo sapiens) (UniProt P62508); assay: ATG_ERRg_TRANS: Attagene TRANS-FACTORIAL HepG2 Assay for human Estrogen-Related Receptor gamma (ERRg) (AID 2282977; active = hit-call score of the fitted dose curve at least 0.9, where 1 is the maximum;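 note: hits increase reporter signal over DMSO so potencies reflect activators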); conditions: HepG2 Attagene TRANS reporter, ERRg transactivation
Method in brief: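 HepG2 cells transiently transfected with multiplexed GAL4-UAS reporter units driven by chimeric NR-Gal4 proteins; 24 h exposure. Reporter mRNA quantified by RT-PCR, fluorescent labelling, HpaI digestion and capillary electrophoresis; gain of signal vs DMSO.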

[7] = target: Bile acid receptor (Homo sapiens) (UniProt Q96RI1); assay: ATG_FXR_TRANS: Attagene TRANS-FACTORIAL HepG2 Assay for Farnesoid X Receptor (FXR) (AID 2282979; active = hit-call score of the fitted dose curve at least 0.9, where 1 is the maximum;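 note: hits raise reporter mRNA above DMSO so AC50 marks FXR activation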); conditions: HepG2 Attagene TRANS FXR-GAL4 reporter transcription
Method in brief: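 Chimeric FXR-GAL4 activity in transiently transfected human HepG2 liver cells is scored as induction of reporter mRNA after 24 h of dosing. Detection uses RT-PCR with fluorescent labelling and capillary electrophoresis, with DMSO serving as baseline.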

[8] = target: Hepatocyte nuclear factor 4-alpha (Homo sapiens) (UniProt P41235); assay: ATG_HNF4a_TRANS: Attagene TRANS-FACTORIAL HepG2 Assay for human Hepatocyte Nuclear Factor 4 alpha (HNF4a) (AID 2282982; active = hit-call score of the fitted dose curve at least 0.9, where 1 is the maximum); conditions: HepG2 HNF4a transactivation reporter, mRNA readout
Method in brief: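 Readout is fluorescent reporter-transcript fragments resolved by capillary electrophoresis after RT-PCR from HepG2 cells dosed for 24 h. Cells carried transfected GAL4-UAS reporter constructs measuring exogenous NR-GAL4 chimera activity; DMSO served as baseline.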

[9] = ATG_M_06_TRANS: Attagene TRANS-FACTORIAL HepG2 Assay for M06 Transcription Factor (Internal Marker) (AID 2282983; active = hit-call score of the fitted dose curve at least 0.9, where 1 is the maximum;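 note: reporter transcript level by RT-PCR then capillary electrophoresis fluorescence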); conditions: HepG2 Attagene TRANS M06 internal marker reporter
Method in brief: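 Measured by capillary electrophoresis of fluorescently labelled RT-PCR products, this endpoint reflects reporter mRNA in HepG2 cells harbouring exogenous NR-GAL4 reporter constructs after 24 h exposure, with DMSO as baseline.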

[10] = target: Transcriptional activator Myb (Homo sapiens) (UniProt P10242); assay: ATG_Myb_CIS: Attagene CIS-FACTORIAL HepG2 Assay for human Myeloblastosis (Myb) Proto-Oncogene Transcription Factor (AID 2282986); conditions: HepG2 Attagene CIS-FACTORIAL Myb reporter transcription; actives raise or lower the signal
Method in brief: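 Transiently transfected HepG2 cells carrying a multiplexed cis-promoter reporter set report endogenous Myb activity after 24 h compound exposure. Reporter mRNA is read by RT-PCR with capillary electrophoresis of fluorescent products, fitted bidirectionally against DMSO.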

[11] = target: Nuclear respiratory factor 1 (Homo sapiens) (UniProt Q16656); assay: ATG_NRF1_CIS: Attagene CIS-FACTORIAL HepG2 Assay for human Nuclear Respiratory Factor 1 (NRF1) Orphan Gene (AID 2282987); conditions: HepG2 NRF1 cis-element reporter, Attagene multiplex; actives raise or lower the signal
Method in brief: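 HepG2 cells transiently transfected with multiple cis-regulated reporter units, exposed 24 h. Reporter mRNAs measured by RT-PCR, fluorescent labelling, HpaI digestion and capillary electrophoresis; bidirectional fitting against DMSO.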

[12] = ATG_NFI_CIS: Attagene CIS-FACTORIAL HepG2 Assay for human Nuclear Factor I (NFI) (AID 2282989); conditions: HepG2 cis-regulatory reporter, NFI response element transcription; actives raise or lower the signal
Method in brief: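 Transfected HepG2 liver cells, exposed 24 h, supplied total RNA for oligo(dT) reverse transcription and reporter-specific PCR. Labelled, HpaI-cut fragments were sized by capillary electrophoresis; DMSO set the baseline for bidirectional fitting.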

[13] = ATG_GAL4_TRANS: Attagene TRANS-FACTORIAL HepG2 Assay for GAL4 (Internal Marker) (AID 2282976; active = hit-call score of the fitted dose curve at least 0.9, where 1 is the maximum); conditions: HepG2 Attagene TRANS GAL4 internal marker reporter
Method in brief: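 Fluorescence from capillary electrophoresis of labelled RT-PCR products quantifies reporter mRNA induction after 24 h dosing of HepG2 cells carrying transfected GAL4-UAS reporter transcription units. Vehicle DMSO serves as baseline.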

[14] = target: Oxysterols receptor LXR-alpha (Homo sapiens) (UniProt Q13133); assay: ATG_LXRa_TRANS: Attagene TRANS-FACTORIAL HepG2 Assay for human Liver X Receptor alpha (LXRa) (AID 2282980; active = hit-call score of the fitted dose curve at least 0.9, where 1 is the maximum); conditions: HepG2 Attagene TRANS reporter, LXRa transactivation
Method in brief: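 Transient HepG2 transfectants, 24 h dosing, RT-PCR/CE mRNA reporter quantitation; gain-of-signal vs DMSO.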

[15] = target: Oxysterols receptor LXR-beta (Homo sapiens) (UniProt P55055); assay: ATG_LXRb_TRANS: Attagene TRANS-FACTORIAL HepG2 Assay for human Liver X Receptor beta (LXRb) (AID 2282981; active = hit-call score of the fitted dose curve at least 0.9, where 1 is the maximum); conditions: HepG2 Attagene TRANS GAL4-LXRb reporter, mRNA
Method in brief: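 Transient transfection HepG2 (multiplexed RTUs, GAL4-UAS); NR-Gal4 chimera; 24 h exposure; RNA → RT-PCR → 6-FAM primer extension → HpaI → CE; increase vs DMSO.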

[16] = ATG_M_32_TRANS: Attagene TRANS-FACTORIAL HepG2 Assay for M32 Transcription Factor (Internal Marker) (AID 2282984; active = hit-call score of the fitted dose curve at least 0.9, where 1 is the maximum;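 note: transcript level of a background control reporter unit measured by RT-PCR and capillary electrophoresis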); conditions: HepG2 Attagene TRANS M32 internal marker reporter
Method in brief: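 Measures reporter mRNA induction in human HepG2 liver cells after 24 h chemical treatment. Transcripts from transiently transfected GAL4-UAS reporter units are amplified, fluorescently labelled and sized by capillary electrophoresis; gain of signal relative to DMSO.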

[17] = target: Nuclear receptor subfamily 4 group A member 2 (Homo sapiens) (UniProt P43354); assay: ATG_NURR1_TRANS: Attagene TRANS-FACTORIAL HepG2 Assay for human Nuclear Receptor Related Protein 1 (NURR1) (AID 2282985; active = hit-call score of the fitted dose curve at least 0.9, where 1 is the maximum); conditions: HepG2 Attagene TRANS reporter, mRNA readout
Method in brief: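 Transient transfection of HepG2, human liver cells, with multiple GAL4-UAS reporter transcription units. Cells dosed 24 h, RNA isolated, reverse-transcribed, PCR-amplified, FAM-labelled, HpaI-digested, sized by capillary electrophoresis. DMSO served as negative control.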

[18] = target: Glucocorticoid receptor (Homo sapiens) (UniProt P04150); assay: ATG_GR_TRANS: Attagene TRANS-FACTORIAL HepG2 Assay for human Glucocorticoid Receptor (GR) (AID 2282978; active = hit-call score of the fitted dose curve at least 0.9, where 1 is the maximum;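 note: activators score as hits since higher reporter transcript over DMSO is fitted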); conditions: HepG2 Attagene TRANS GR reporter, mRNA transcription
Method in brief: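 HepG2 cells transiently transfected with GAL4-UAS reporter units and exogenous GR-Gal4 chimera, dosed 24 h. Reporter mRNA by RT-PCR, FAM labeling, HpaI digest and capillary electrophoresis; gain-of-signal fit versus DMSO.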

Measured: outcome

Chain of Hepatocyte nuclear factor 4-alpha (Homo sapiens) (P41235 whole entry, looked up, the tested form may be a part): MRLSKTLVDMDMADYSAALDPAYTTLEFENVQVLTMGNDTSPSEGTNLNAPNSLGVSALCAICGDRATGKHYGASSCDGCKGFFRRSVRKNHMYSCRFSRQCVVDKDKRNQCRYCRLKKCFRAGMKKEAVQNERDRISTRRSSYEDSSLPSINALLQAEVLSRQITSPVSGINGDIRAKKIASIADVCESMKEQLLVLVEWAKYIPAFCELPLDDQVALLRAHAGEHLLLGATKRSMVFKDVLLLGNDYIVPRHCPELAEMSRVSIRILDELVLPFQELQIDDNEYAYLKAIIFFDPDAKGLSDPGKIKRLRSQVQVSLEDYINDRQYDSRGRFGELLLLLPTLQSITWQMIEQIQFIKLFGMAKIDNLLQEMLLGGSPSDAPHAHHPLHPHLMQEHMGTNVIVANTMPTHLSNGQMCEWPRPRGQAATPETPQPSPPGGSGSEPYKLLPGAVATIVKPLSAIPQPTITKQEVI
Chain of Oxysterols receptor LXR-alpha (Homo sapiens) (Q13133 whole entry, looked up): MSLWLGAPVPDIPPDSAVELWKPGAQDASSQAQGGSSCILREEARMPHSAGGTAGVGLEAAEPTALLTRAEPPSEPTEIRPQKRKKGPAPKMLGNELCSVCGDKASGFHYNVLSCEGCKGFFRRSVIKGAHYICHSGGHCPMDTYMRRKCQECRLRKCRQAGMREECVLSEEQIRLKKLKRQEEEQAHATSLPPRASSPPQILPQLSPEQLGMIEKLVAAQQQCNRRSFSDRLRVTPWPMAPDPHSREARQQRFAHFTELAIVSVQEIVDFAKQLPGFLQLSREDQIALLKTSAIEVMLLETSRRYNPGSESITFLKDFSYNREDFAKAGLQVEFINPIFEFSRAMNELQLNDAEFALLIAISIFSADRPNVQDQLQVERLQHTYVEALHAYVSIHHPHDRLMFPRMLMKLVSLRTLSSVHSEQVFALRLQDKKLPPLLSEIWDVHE
Chain of Nuclear respiratory factor 1 (Homo sapiens) (Q16656 whole entry, looked up): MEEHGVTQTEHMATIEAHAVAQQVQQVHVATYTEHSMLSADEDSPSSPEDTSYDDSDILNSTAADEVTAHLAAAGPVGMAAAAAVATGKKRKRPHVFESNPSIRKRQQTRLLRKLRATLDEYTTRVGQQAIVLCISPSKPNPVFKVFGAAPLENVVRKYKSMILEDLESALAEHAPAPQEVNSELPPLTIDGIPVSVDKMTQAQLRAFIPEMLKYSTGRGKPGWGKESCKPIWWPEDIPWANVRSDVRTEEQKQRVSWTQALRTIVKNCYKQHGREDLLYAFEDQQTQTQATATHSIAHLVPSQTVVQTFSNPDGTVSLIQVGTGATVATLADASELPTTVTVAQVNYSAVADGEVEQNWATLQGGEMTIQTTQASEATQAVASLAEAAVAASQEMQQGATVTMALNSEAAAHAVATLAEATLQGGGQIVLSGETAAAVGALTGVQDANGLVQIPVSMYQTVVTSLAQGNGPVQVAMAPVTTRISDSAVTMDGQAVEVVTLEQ
Chain of Glucocorticoid receptor (Homo sapiens) (P04150 whole entry, looked up, the tested form may be a part): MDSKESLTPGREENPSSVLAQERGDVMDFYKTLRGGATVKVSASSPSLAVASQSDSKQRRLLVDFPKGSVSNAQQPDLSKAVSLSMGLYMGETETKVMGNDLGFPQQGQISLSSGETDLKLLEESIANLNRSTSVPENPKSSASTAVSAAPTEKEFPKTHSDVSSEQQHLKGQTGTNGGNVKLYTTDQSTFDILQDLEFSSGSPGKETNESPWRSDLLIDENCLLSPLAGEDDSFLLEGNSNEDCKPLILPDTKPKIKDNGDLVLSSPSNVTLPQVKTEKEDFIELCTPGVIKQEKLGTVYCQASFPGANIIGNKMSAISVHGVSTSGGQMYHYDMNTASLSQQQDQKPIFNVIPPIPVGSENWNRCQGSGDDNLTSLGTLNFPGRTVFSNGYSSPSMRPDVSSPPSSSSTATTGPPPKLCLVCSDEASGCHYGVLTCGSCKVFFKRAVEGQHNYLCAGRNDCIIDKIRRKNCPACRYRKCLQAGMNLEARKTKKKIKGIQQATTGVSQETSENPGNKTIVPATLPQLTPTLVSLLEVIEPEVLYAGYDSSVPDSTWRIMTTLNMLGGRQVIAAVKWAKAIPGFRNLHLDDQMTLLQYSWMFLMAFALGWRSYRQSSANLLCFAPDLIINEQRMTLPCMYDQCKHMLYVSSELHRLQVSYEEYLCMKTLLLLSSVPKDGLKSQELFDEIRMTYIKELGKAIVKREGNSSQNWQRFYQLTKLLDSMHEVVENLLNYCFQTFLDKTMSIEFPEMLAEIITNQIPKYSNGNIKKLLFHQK
Chain of Transcriptional activator Myb (Homo sapiens) (P10242 whole entry, looked up): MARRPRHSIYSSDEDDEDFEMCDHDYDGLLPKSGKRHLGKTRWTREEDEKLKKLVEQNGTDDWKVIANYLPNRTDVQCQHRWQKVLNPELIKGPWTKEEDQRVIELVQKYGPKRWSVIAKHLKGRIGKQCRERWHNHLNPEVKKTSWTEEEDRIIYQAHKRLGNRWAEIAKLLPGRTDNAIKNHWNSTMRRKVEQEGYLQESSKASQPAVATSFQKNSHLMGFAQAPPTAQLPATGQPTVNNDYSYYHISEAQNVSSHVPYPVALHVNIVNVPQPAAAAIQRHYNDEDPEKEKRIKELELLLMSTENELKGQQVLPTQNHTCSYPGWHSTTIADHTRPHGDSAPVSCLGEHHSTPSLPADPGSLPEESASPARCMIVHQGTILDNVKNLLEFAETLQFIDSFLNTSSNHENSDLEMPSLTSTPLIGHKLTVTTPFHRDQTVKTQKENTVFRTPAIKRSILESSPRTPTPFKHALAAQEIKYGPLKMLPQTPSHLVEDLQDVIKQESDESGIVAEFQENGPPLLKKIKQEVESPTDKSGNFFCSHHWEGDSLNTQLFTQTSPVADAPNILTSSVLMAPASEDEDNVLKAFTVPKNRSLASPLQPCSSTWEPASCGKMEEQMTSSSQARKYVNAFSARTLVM
Chain of Bile acid receptor (Homo sapiens) (Q96RI1 whole entry, looked up, the tested form may be a part): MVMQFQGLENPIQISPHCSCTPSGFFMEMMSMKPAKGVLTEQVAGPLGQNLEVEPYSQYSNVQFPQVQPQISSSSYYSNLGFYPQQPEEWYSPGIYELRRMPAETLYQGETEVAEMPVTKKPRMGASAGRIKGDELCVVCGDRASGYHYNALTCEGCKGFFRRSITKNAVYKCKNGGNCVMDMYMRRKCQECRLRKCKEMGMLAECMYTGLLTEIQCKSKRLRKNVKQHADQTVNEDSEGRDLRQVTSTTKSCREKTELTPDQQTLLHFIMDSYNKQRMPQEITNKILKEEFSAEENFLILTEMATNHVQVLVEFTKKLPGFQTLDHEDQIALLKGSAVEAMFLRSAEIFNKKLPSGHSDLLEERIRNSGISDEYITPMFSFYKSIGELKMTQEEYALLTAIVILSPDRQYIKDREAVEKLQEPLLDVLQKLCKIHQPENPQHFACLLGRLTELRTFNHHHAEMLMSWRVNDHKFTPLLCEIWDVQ
Chain of Oxysterols receptor LXR-beta (Homo sapiens) (P55055 whole entry, looked up, the tested form may be a part): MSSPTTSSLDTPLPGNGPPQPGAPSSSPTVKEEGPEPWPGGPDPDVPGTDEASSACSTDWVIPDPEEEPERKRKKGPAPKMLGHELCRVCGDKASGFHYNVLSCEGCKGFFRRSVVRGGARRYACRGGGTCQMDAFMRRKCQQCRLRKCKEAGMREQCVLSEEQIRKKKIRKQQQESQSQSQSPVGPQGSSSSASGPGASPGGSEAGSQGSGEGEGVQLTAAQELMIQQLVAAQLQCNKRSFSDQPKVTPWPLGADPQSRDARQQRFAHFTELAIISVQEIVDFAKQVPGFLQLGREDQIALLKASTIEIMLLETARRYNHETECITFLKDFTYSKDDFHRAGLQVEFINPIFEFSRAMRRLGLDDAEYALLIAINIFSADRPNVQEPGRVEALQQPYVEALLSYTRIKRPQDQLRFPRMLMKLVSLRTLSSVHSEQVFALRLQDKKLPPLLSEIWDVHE
Chain of Nuclear receptor subfamily 4 group A member 2 (Homo sapiens) (P43354 whole entry, looked up, the tested form may be a part): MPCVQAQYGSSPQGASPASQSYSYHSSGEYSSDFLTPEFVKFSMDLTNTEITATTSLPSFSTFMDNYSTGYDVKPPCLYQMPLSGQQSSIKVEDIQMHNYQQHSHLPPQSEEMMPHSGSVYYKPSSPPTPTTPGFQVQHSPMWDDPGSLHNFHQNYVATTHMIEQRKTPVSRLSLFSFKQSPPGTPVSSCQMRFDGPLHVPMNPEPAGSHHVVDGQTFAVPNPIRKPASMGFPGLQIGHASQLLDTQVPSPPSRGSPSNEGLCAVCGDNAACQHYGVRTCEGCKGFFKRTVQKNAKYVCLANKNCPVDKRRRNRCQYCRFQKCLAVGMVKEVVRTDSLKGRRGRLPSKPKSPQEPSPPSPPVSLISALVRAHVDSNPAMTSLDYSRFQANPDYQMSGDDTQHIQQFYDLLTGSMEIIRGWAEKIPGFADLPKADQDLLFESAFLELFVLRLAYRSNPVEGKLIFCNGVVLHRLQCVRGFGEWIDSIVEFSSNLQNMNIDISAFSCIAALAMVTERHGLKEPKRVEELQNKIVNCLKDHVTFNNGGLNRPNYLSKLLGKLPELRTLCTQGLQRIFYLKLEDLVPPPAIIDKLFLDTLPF
Chain of X-box-binding protein 1 (Homo sapiens) (P17861 whole entry, looked up): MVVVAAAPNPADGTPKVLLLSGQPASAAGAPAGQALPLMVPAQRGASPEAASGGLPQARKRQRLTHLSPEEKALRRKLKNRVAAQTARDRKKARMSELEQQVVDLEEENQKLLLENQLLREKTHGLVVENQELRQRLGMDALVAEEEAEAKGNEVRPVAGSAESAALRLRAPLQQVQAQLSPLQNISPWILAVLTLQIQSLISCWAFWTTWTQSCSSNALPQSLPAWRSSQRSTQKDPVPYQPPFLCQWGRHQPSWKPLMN

COc1cc([C@@H]2c3cc4c(cc3[C@@H](O[C@@H]3O[C@@H]5CO[C@@H](C)O[C@H]5[C@H](O)[C@H]3O)[C@H]3COC(=O)[C@H]23)OCO4)cc(OC)c1O
not listed: [13] | [14] | [15] | [16] | [17] | [18]
inactive: all other assays above

CCC(=O)OCCOc1ccccc1
not listed: [6] | [7] | [8] | [18]
inactive: all other assays above

COc1ccc(CCC(C)=O)cc1
not listed: [6] | [8] | [9] | [12] | [16] | [17] | [18]
inactive: all other assays above

CCCC[P+](CCCC)(CCCC)CCCC
not listed: [6] | [8] | [9] | [12] | [15] | [17] | [18]
inactive: all other assays above

Nc1ccc2cc(S(=O)(=O)O)cc(O)c2c1N=Nc1ccccc1C(F)(F)F
not listed: [6] | [9] | [13]
inactive: all other assays above

CCOC(=O)C1OC1c1ccccc1 (configuration not stated)
not listed: [6] | [7] | [8] | [14] | [15] | [16]
inactive: all other assays above

CN(C)CCOc1ccc(/C(=C(/CCCl)c2ccccc2)c2ccccc2)cc1
not listed: [6] | [8] | [9] | [13] | [16]
inactive: all other assays above

CC(C)Nc1nc(N)nc(Cl)n1
not listed: [6] | [7] | [13] | [14] | [15] | [16]
inactive: all other assays above

CC(=O)O[C@@H]1CC2CCC1(C)C2(C)C (some centres not stated)
not listed: [6] | [9] | [16] | [18]
inactive: all other assays above

CCCCC(CC)C(=O)OC(C)C (configuration not stated)
not listed: [6] | [7] | [8] | [13] | [18]
inactive: all other assays above
